Test [1] can be described thus: MultiTox-Fluor Cytotoxicity Assay - LYMP1-001 - Live Cells (AID 947).
Test [2] in a line: MultiTox-Fluor Cytotoxicity Assay - LYMP1-002 - Dead Cells (AID 960). Further: nearly all actives have a fitted effect of over 60% in size. Put shortly:
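LYMP1-002 cells 2500/well; 5 hr 37 C pre-incubation; compound 16 hr 37 C; MultiTox-Fluor reagent 60 min RT; dead-cell fluor Ex/Em 485/520. Norm. to DMSO (0%) vs 15 uM tetraoctylammonium bromide (100%); Hill AC50.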

The target of test [3] is Tumor necrosis factor (Homo sapiens) (UniProt P01375). Put plainly: qHTS assay to identify small molecules that stimulate Tumor Necrosis Factor-alpha (TNF-alpha) secretion (AID 651757; active means well fitted curve in the direction sought with a large enough effect in the signal ratio; the % refers to the signal ratio). The procedure, abridged: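 Read-out is HTRF, a TR-FRET sandwich of cryptate- and XL665-labeled anti-TNF-alpha antibodies detecting cytokine secreted by THP-1 cells. Cells had been incubated with test compounds at 37 C for 17 hrs beforehand.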
Tumor necrosis factor (Homo sapiens), sequence (P01375 whole entry, looked up): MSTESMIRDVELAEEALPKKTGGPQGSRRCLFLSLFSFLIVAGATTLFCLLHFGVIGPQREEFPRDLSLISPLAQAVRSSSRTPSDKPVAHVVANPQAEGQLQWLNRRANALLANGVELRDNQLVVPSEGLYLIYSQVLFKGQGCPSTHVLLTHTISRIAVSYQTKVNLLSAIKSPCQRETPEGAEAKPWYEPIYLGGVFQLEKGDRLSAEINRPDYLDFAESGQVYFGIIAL
For orientation: qHTS replaces the single test concentration by a dilution series.

The target in test [4] is ATP-dependent 6-phosphofructokinase (Trypanosoma brucei brucei) (UniProt O15648). In words: qHTS Assay to Find Inhibitors of T. brucei phosphofructokinase: hit validation (AID 492961).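 Further: luminescence reports ADP formed as PFK phosphorylates fructose-6-phosphate with ATP.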 The procedure, abridged: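 Percent activity derived from corrected luminescence, normalized between 0x and 1x enzyme controls, then fitted to concentration-response curves. Conditions: 1.25 nM PFK, 0.1 mM ATP, 0.5 mM F6P, 45 min RT.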
ATP-dependent 6-phosphofructokinase (Trypanosoma brucei brucei), sequence (O15648 whole entry, looked up): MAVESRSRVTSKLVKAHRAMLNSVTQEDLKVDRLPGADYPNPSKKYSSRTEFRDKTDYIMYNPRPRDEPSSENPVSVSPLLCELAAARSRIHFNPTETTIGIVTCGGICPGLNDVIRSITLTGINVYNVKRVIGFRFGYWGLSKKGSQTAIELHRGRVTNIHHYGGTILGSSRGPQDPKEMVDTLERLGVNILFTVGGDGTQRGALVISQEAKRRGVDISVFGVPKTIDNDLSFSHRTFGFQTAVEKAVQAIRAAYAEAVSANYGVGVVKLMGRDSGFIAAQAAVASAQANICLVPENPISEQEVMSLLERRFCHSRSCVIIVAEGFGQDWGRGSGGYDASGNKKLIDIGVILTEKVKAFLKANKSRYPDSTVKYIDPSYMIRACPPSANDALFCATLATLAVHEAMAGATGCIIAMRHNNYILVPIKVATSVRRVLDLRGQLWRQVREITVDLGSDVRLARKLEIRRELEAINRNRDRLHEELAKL

Test [5] can be described thus: S16 Schwann cell PMP22 intronic element firefly luciferase assay (AID 624032). Further: nearly all actives have a fitted effect of over 30% in size. Further: potency means the concentration at half of the fitted maximal effect. The procedure, abridged:
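Rat S16 Schwann cells stably carrying a PMP22 intronic element-driven Fluc reporter were seeded overnight, then exposed to compounds for 24 h at 37 °C. Luminescence was normalized to PTC124 (positive control) and DMSO (0% activity).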

In the next test the test system is CP201. Put plainly: qHTS profiling for inhibitors of Plasmodium falciparum proliferation (AID 504749). Further: nearly all actives have a fitted effect of over 60% in size. Further: potency means the concentration at half of the fitted maximal effect. To be noted: P. falciparum in erythrocytes, SYBR Green DNA, 72 h; series mostly up to 28.7 µM. Put shortly: (§1)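 Parasite proliferation within erythrocytes, 72 h exposure. Endpoint: SYBR Green I fluorescence after overnight lysis at room temperature. Controls: 0.29 uM artemisinin, DMSO.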

The test system of another test is FAB9. Described as above. The conditions noted are these: P. falciparum in erythrocytes, SYBR Green DNA, 72 h; series mostly up to 28.7 µM. Put shortly: as §1
A further test has as its system PC49. The description is as above. The conditions noted are these: P. falciparum in erythrocytes, SYBR Green DNA, 72 h; series mostly up to 28.7 µM. The procedure, abridged:
as §1

Test [6] deals with Vitamin D3 receptor (Homo sapiens) (UniProt P11473). In words: qHTS assay for small molecule agonists of vitamin D receptor signaling (AID 588543; calls by dose curve). Put shortly:
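qHTS in agonist mode: compound titrations stimulate a VDR-driven β-lactamase reporter in HEK293T cells over 16 h at 37 °C. Response normalized to 50 nM 1α,25-dihydroxyvitamin D3 = 100%, DMSO = 0%; Hill fitting gives EC50 and maximal response.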

Test [7] can be described thus: qHTS assay for small molecule disruptors of the mitochondrial membrane potential - 5 hr assay (AID 651755; calls by dose curve; further: nearly all actives have a fitted effect of over 40% in size). The procedure, abridged:
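HepG2 cells, attached overnight at 37C, were exposed to compound or DMSO for 5 hr at 37C, 5% CO2. Mito-MPS dye was then added for 30 min, and fluorescence read at 490/535 nm (monomers) and 540/590 nm (aggregates).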

In a further test the test system is 3D7. Put plainly: qHTS profiling for inhibitors of Plasmodium falciparum proliferation (AID 504749). Further: nearly all actives have a fitted effect of over 60% in size. Further: potency means the concentration at half of the fitted maximal effect. To be noted: P. falciparum in erythrocytes, SYBR Green DNA, 72 h; series mostly up to 28.7 µM. Put shortly: as §1
The subject of the next test is CP185. The description is as above. The conditions noted are these: P. falciparum in erythrocytes, SYBR Green DNA, 72 h; series mostly up to 28.7 µM. Put shortly:
as §1

A further test deals with CP252. The test is described as above. To be noted: P. falciparum in erythrocytes, SYBR Green DNA, 72 h; series mostly up to 28.7 µM. The procedure, abridged:
as §1

The next test deals with CP268. The description is as above. To be noted: P. falciparum in erythrocytes, SYBR Green DNA, 72 h; series mostly up to 28.7 µM. The procedure, abridged: as §1
A further test has as its system CP297. The test is described as above. The conditions noted are these: P. falciparum in erythrocytes, SYBR Green DNA, 72 h; series mostly up to 28.7 µM. The procedure, abridged:
as §1

For another test, the system named is DIV14. The test is described as above. The conditions noted are these: P. falciparum in erythrocytes, SYBR Green DNA, 72 h; series mostly up to 28.7 µM. Put shortly:
as §1

A further test deals with DIV30. The test is described as above. To be noted: P. falciparum in erythrocytes, SYBR Green DNA, 72 h; series mostly up to 28.7 µM. The procedure, abridged:
as §1

The next test deals with HB3. The description is as above. To be noted: P. falciparum in erythrocytes, SYBR Green DNA, 72 h; series mostly up to 28.7 µM. The procedure, abridged: as §1
In the next test the test system is PC26. The description is as above. To be noted: P. falciparum in erythrocytes, SYBR Green DNA, 72 h; series mostly up to 28.7 µM. The procedure, abridged: as §1
A further test relates to PAD. Described as above. The conditions noted are these: P. falciparum in erythrocytes, SYBR Green DNA, 72 h; series mostly up to 28.7 µM. The procedure, abridged:
as §1

Records with an inconclusive call do not appear. The source made the active and inactive calls. Unless noted, the call rests on the fitted dose curve; in most records, active means well fitted curve in the direction sought with a large enough effect; inconclusive means small, poorly fitted or top-dose-only effect, or another doubt; inactive means no such curve, though single readings can be large; an effect the other way counts as inactive or inconclusive. Bridge positions count the residues as written; N and C are the ends. Square brackets hold non-standard residues; d marks the D form. Peptide text beside a SMILES is read from it. * marks the point of attachment. Octanoyl(6-Me) = CCC(C)CCCCC(=O)*; Dab = NCC[CH](N)C(=O)O

Our source for the Potency and outcome values is PubChem BioAssay (NCATS).

Vitamin D3 receptor (Homo sapiens), sequence (P11473 whole entry, looked up): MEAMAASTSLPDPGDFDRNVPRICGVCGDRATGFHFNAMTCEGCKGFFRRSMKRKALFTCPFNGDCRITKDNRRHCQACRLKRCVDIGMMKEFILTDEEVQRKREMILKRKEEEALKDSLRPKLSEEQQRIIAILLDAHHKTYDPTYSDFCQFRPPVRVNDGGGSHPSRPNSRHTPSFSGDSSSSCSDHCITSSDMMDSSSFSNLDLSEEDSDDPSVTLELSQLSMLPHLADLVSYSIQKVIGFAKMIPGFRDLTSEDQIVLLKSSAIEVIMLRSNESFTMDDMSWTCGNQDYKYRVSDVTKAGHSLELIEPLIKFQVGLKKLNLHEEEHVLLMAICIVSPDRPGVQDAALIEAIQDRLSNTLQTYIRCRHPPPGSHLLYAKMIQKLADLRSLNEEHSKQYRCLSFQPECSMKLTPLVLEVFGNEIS

In the case of `O=C(O)c1ccccc1C(c1ccc(O)cc1)c1ccc(O)cc1`, the Potency entry in test [1] and in test [2] was “inactive” each time. In [3], the compound was classed as inactive.
For the compound `O=NCc1ccc([N+](=O)[O-])o1`, in test [4], the compound was called inactive. Also, in test [5], the Potency is 12.8 µM (active). Also, the Potency result in the test on CP201, in the test with FAB9 and with PC49 was “inactive” in each case.
`O=S(=O)(O)c1ccccc1`: the Potency entry in [1], in test [2] and in [7] was “inactive” each time. Also, the outcome in test [6] and in [3] was inactive.
For `c1ccc2scnc2c1`, the Potency entry in [2] and in test [7] was “inactive” in each case. Besides, the call in test [6] and in test [3] was inactive.
In the case of `CCC(C)CCCCC(=O)NC(CCN)C(=O)NC(C(=O)NC(CCN)C(=O)NC1CCNC(=O)C(C(C)O)NC(=O)C(CCN)NC(=O)C(CCN)NC(=O)C(CC(C)C)NC(=O)C(Cc2ccccc2)NC(=O)C(CCN)NC1=O)C(C)O` (stereo not given) ({Octanoyl(6-Me)}-[Dab]T[Dab][Dab][Dab]FL[Dab][Dab]T; lactam 4-C; configuration not given here), the Potency entry (in test [5]; in the test with 3D7; in the test with CP185; in the test on CP201; with CP252; in the test with CP268) was “inactive” throughout. Besides, the Potency entry in the test with CP297, in the test on DIV14, in the test on DIV30, with FAB9, in the test with HB3 and in the test on PC26 was “inactive” throughout. The Potency entry in the test on PC49 was “inactive”.
In the case of `CC1CCC(C(C)C)C(OC(=O)c2ccccc2O)C1` (stereo not given), the call in test [4] was inactive. The Potency result (in test [5]; in the test with 3D7; in the test with CP185; with CP201; in the test on CP252; in the test on CP268) was “inactive” in each case. For the same compound, the Potency result in the test on CP297, in the test on DIV14, in the test with DIV30, in the test with FAB9, with HB3 and in the test with PAD was “inactive” throughout. For the same compound, the Potency entry in the test with PC26 and in the test on PC49 was “inactive” each time.
`CCN1/C(=C/C=C/C=C/c2sc3ccccc3[n+]2CC)Sc2ccccc21`: the Potency was 2 µM (active) with 3D7; 3.98 µM (active) in the test with CP185; 12 µM (active) in the test with CP201; 3.98 µM (active) in the test with CP252; 12 µM (active) with CP268; 12 µM (active) with CP297. Besides, the Potency is 8.49 µM (active) in the test on DIV14; 12 µM (active) in the test on DIV30; 3.16 µM (active) in the test with FAB9; 2.24 µM (active) in the test with HB3; 5.01 µM (active) with PAD; 5.62 µM (active) with PC49.
On to `CC(=O)O[C@@]12CO[C@@H]1C[C@H](O)[C@@]1(C)C(=O)[C@H](O)C3=C(C)[C@@H](OC(=O)C(O)[C@@H](NC(=O)OC(C)(C)C)c4ccccc4)C[C@@](O)([C@@H](OC(=O)c4ccccc4)[C@H]21)C3(C)C` (stereo not given in full), for which the compound was classed as inactive in test [4]. The Potency was 0.0251 µM (active) with 3D7; 0.0251 µM (active) with CP185; 0.0178 µM (active) with CP252; 0.0953 µM (active) with CP297; 1.2 µM (active) in the test on DIV14; 0.0536 µM (active) in the test with DIV30. For the same compound, the Potency in the test on HB3 was 0.0794 µM (active); in the test with PAD, 0.126 µM (active); with PC26 it was 0.0379 µM (active).
In the case of `Cc1cc(CC(C)CC(C)(C)C)n(O)c(=O)c1` (stereo not given), the compound was classed as inactive in [4]. Also, the Potency is 16.1 µM (active) in test [5]; 2 µM (active) with 3D7; 1.12 µM (active) with CP185; 4.78 µM (active) in the test with CP201; 2.82 µM (active) with CP252; 2.69 µM (active) with CP268. The Potency in the test on CP297 was 1.69 µM (active); in the test on DIV14, 1.51 µM (active); in the test with DIV30 it was 3.79 µM (active); with HB3, 8.91 µM (active); in the test on PAD it was 2.82 µM (active); with PC26 it was 3.79 µM (active).
Take `CCC(=O)O[C@@H](OP(=O)(CCCCc1ccccc1)CC(=O)N1C[C@H](C2CCCCC2)C[C@H]1C(=O)O)C(C)C` (stereo not given in full): the compound was called inactive in test [4]. For the same compound, the Potency entry (in test [5]; in the test with 3D7; with CP185; in the test on CP201; in the test on CP252; in the test with CP268) was “inactive” in each case. Moreover, the Potency result in the test with CP297, with DIV14, in the test on DIV30, in the test with FAB9, with HB3 and in the test with PAD was “inactive” in each case. The Potency result in the test on PC26 and with PC49 was “inactive” in each case.
